From PubChem BioAssay
Most compounds without a hit are left out; they make up all but 2.8% or so of the library.
SNCA expr inhib: SNCA gene expression inhibition; HEK-293 SNCA-luciferase knock-in, luminescence, 24 h; Potency, µM (top dose mostly 57.2 µM), usual class: inhibitors; hit rate 0.17% among 140,000; AID 1671194; also: nearly all actives have a fitted effect of over 45% in size
IP6K1 inhibitor: IP6K1 kinase inhibition. hit rate 0.81% among 140,000. Q92551. activity change, % (series mostly up to about 58 µM). IP6K1 kinase, ADP-Glo luminescence, 2 h; stronger effect = lower value; in the data active = activity change below about -25%
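ADP-Glo luminescence measures ADP made by human IP6K1 during a 2 h RT reaction with ATP/IP6 (mix at 1.3 mM/130 uM); top library doses 57.5 and 19.1 uM final.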
SNCA viab count: counter-screen for SNCA expression inhibitors: cell viability | HEK-293-SNCA-luc viability, GF-AFC fluorescence, 24 h | Potency, µM (top dose mostly 57.1 µM), most hits filed as cytotoxic | hit rate 0.12% among 150,000 | AID 1671193; also: nearly all actives have a fitted effect of over 30% in size
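Cytotoxicity counterscreen: after 24 h compound treatment of genome-edited SNCA-luciferase HEK-293 cells, live-cell protease substrate GF-AFC read by fluorescence after 30 min; activity scaled between DMSO (0%) and medium-only (-100%), curves Hill-fitted.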
KDM5B inhibitor: blocks human KDM5B histone demethylase activity. KDM5B demethylase, FDH-coupled NADH fluorescence (FDH is formaldehyde dehydrogenase). hit rate 2.6% among 220,000. Q9UGL1. Potency, µM (series often up to 57.7 µM), hits mostly inhibitors; also: nearly all actives have a fitted effect of over 70% in size
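Coupled FDH/NAD⁺ fluorescence readout. KDM5BΔAP 200 nM final; compound titration, 10 min RT preincubation; substrate mix 12.5 µM H3K4me3, 25 µM 2-OG, 50 µM Fe(II), 100 µM ascorbate, 0.25 mM NAD⁺, 0.25 U/mL FDH; ΔRFU over 30 min.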
Each line names hits and unclear results; the compound was inactive in the other large screens. Unless noted, calls follow the shape of the dose curve; as a rule, active = well fitted curve in the direction sought with a large enough effect; inconclusive = small, poorly fitted or top-dose-only effect, or another doubt; inactive = no such curve, though single readings can be large; an effect the other way counts as inactive or inconclusive.

O=c1ccc(N2CCC(NS(=O)(=O)c3ccc(Cl)s3)CC2)nn1CC1CC1	KDM5B inhibitor 14µM
CCCN1CCN(C(=O)c2cc(NC(=O)C3CCC3)cc3nc(C)ccc23)CC1	KDM5B inhibitor 22.4µM
CC(C)c1ccc(CN2CC(CNc3cccnc3)C3(C2)CN(c2ccccc2)C3)cc1 (centres undefined)	KDM5B inhibitor inconclusive
CC(NC(=O)c1ccc2c(c1)NC(=O)CS2)c1ccc2c(c1)CC(=O)N2 (centres undefined)	none (no result: SNCA expr inhib, IP6K1 inhibitor, SNCA viab count)
CC(C)NC(=O)NC1CCN(Cc2cccc(-c3ccc(F)c(F)c3)c2)CC1	none (no result: SNCA expr inhib, SNCA viab count, KDM5B inhibitor)
O=C(c1ccc(Cl)cc1)N1CCC(n2cc(-c3ccc(OC(F)(F)F)cc3)[nH]c2=O)CC1	SNCA expr inhib inconclusive, KDM5B inhibitor inconclusive
COCc1nc2nccc(-c3ccc4c(c3)CC(C)O4)n2n1 (centres undefined)	KDM5B inhibitor 28µM
O=C(NCC1CCCO1)c1cc2c(=O)[nH]c(-c3ccccc3)cn2n1 (centres undefined)	KDM5B inhibitor 22µM
O[C@@H]1C[C@@H](c2nc(-c3ccccn3)no2)N(Cc2cc3ccccc3o2)C1	KDM5B inhibitor 32µM
O=C(c1ccc(Cl)cc1)N1CCC([C@@H]2CNC[C@H]2CO)CC1	none
O[C@H]1[C@H](NCc2ccc(Cl)cc2)[C@@H](c2ccc(N3CCOCC3)nc2)C[C@H]1O	KDM5B inhibitor 39.8µM
CC(C)c1nc2nccc(-c3ccccc3)n2n1	KDM5B inhibitor 28µM
COc1ccc(-c2ccnc(N[C@H]3CO[C@H]4[C@@H]3OC[C@H]4OC(=O)Nc3cccc(OC)c3)n2)cc1	SNCA expr inhib inconclusive, KDM5B inhibitor inconclusive
COC(=O)[C@@H]1Cc2c([nH]c3ccccc23)[C@H]2C[C@@H](N3CCOCC3)C[C@@H](c3ccc(F)cc3)N21	KDM5B inhibitor 12.6µM
Cc1ccc(-c2cc(C(=O)NCc3c(C)cc(C)[nH]c3=O)c3c(c2)N(C(C)C)CCO3)cc1	SNCA expr inhib inconclusive, KDM5B inhibitor 25µM
CC(=O)N1CCC(Cc2nc(-c3ccccc3)n[nH]2)CC1	KDM5B inhibitor 20µM
COc1ccc(-c2nc3nccc(-c4ccco4)n3n2)c(OC)c1	KDM5B inhibitor 22µM
CCc1noc(-c2ccn3c(CNC(=O)c4ccncc4)nnc3c2)n1	SNCA expr inhib inconclusive, KDM5B inhibitor 25µM
CN1CCCC[C@]2(C[C@H](CO)[C@H](c3ccccc3)N2C(=O)CC2CCCC2)C1=O	none (no result: SNCA expr inhib, SNCA viab count, KDM5B inhibitor)
Cc1cc(C)n(-c2nc3ccccc3nc2Nc2ccc(Cl)cc2)n1	none (no result: SNCA expr inhib, IP6K1 inhibitor, SNCA viab count)
CC(C)c1ccc(/C=C/C(=O)NC2CC2)cc1	none (no result: SNCA expr inhib, IP6K1 inhibitor, SNCA viab count)
O=C(NCc1cccc(Cl)c1)c1ccc2nc(-c3cccnc3)oc2c1	none (no result: KDM5B inhibitor)
CCCCN1CCN(C(=O)c2cc(NC(=O)C3CCC3)cc3nc(C)ccc23)CC1	KDM5B inhibitor 31.6µM
COCCNC(=O)Cc1csc2nc(C)c(-c3cc(C)n(-c4ccccc4F)n3)c(=O)n12	KDM5B inhibitor 28µM
C=CCOC(=O)C1=C(C)N=C2SC=C(CC(=O)N3CCCC3)N2C1c1ccc(OC)cc1OC (centres undefined)	KDM5B inhibitor 28µM
O=S(=O)(c1cccc2nsnc12)N(Cc1ccncc1)C1CC1	none (no result: SNCA expr inhib, IP6K1 inhibitor, SNCA viab count)
COc1ccc(CNC(=O)C2CCN(S(=O)(=O)c3cn(C)cn3)CC2)cc1	none
O=C(NCCc1ccc(F)cc1)C1CCN(C(=O)c2ccc(-c3cccs3)cc2)CC1	none (no result: SNCA expr inhib, SNCA viab count, KDM5B inhibitor)
O=C(Nc1ccc2nnc(-c3ccc(C(=O)N4CCCCC4)cc3)n2c1)C1CCC1	SNCA expr inhib inconclusive, KDM5B inhibitor 20µM
Cc1nn(-c2ccccc2)c2c1C(C(C)C)N(C1CCCN(C(=O)c3ccccc3Cl)C1)C2=O (centres undefined)	none (no result: SNCA expr inhib, SNCA viab count, KDM5B inhibitor)
COc1ccc(CNC(=O)C2CCN(S(=O)(=O)c3ccc(C)cc3)CC2)cc1	none
O=C1Nc2ccc(-c3ccccc3)cc2C(=O)N2CC[C@H](NS(=O)(=O)c3cccs3)[C@@H]12	SNCA expr inhib inconclusive
COCCn1cnc2ccc(-c3cccnc3OC)nc2c1=O	KDM5B inhibitor 39.8µM
Cc1nnc2n1CCC(NC(=O)c1ccc3cc[nH]c3c1)CC2 (centres undefined)	KDM5B inhibitor 28µM
COCCNc1nc2c(S(=O)(=O)c3ccc(C)c(C)c3)nnn2c2ccccc12	KDM5B inhibitor 79.4µM
CCOc1ccc(C(C)NC(=O)c2cc(C)ccc2C)cc1OCC (centres undefined)	none (no result: SNCA expr inhib, IP6K1 inhibitor, SNCA viab count)
COCCNC(=O)[C@@H](C)C1CC[C@@]2(C)Cc3sc(CSc4ccccc4)nc3[C@@H](C)[C@@H]2[C@H]1O (some centres undefined)	none
CCc1noc(-c2cccn3c(CNC(=O)c4cccc(N(C)C)c4)nnc23)n1	none
COC[C@@H]1CN(c2cnccn2)C[C@H]1C(=O)Nc1ccc(OC)nc1	KDM5B inhibitor 25µM
O=S(=O)(Nc1cccn2nc(C3CC3)nc12)c1cccnc1	KDM5B inhibitor 3.5µM
COc1ccccc1-c1nc(-c2nnn3c2COC(c2ccccc2Cl)C3)no1 (centres undefined)	KDM5B inhibitor 28µM
CCOC(=O)CN1CCN(C(=O)CCc2cc3cc(OC)ccc3[nH]c2=O)CC1	SNCA expr inhib inconclusive, SNCA viab count inconclusive, KDM5B inhibitor 31.6µM
O=[S+]1([O-])[C@@H](Cc2ccccc2)[C@H](COCc2ccccc2)CN1c1ccccc1	none (no result: SNCA expr inhib, SNCA viab count, KDM5B inhibitor)
Cc1nn(-c2ccccc2)c2c1C(C(C)C)N(C1CCN(C(=O)c3ccccc3)CC1)C2=O (centres undefined)	none (no result: SNCA expr inhib, SNCA viab count, KDM5B inhibitor)
Nc1nc2c(c(=O)[nH]1)CCN(C(=O)CC(c1ccccc1)c1ccco1)C2 (centres undefined)	KDM5B inhibitor 17.8µM
CC(C)CNc1ccc2c(n1)C(C)(C(=O)NC1COC1)CN(Cc1ccccc1)C2 (centres undefined)	SNCA expr inhib inconclusive, SNCA viab count inconclusive, KDM5B inhibitor 32µM
CN(C)c1ccc(C(=O)NC2CCCN(c3cc(-c4ccc(F)cc4)[nH]n3)C2)cc1 (centres undefined)	KDM5B inhibitor inconclusive
O=C(Nc1ccc(-c2nnc3n2CCCC3)cc1)C1CCC1	none
COCCNC(=O)c1cn2cc(-c3ccc(C)cc3)sc2n1	none (no result: KDM5B inhibitor)
Cn1cc2c3c(cccc31)CN(C(=O)Cc1ccccc1F)CC2	SNCA expr inhib inconclusive, SNCA viab count inconclusive, KDM5B inhibitor 28.2µM
O=C(CSc1oc(-c2ccco2)nc1S(=O)(=O)c1ccc(Br)cc1)c1ccccc1	IP6K1 inhibitor -28.4, KDM5B inhibitor inconclusive
O=C(NCc1cnccn1)c1ccc(-c2ncc3cnc(-c4cccc(F)c4)cn23)cc1	SNCA expr inhib inconclusive, KDM5B inhibitor 35µM
O=C(c1nnn2cc(-c3ccc(F)cc3)[nH]c(=O)c12)N1CCOCC1	SNCA expr inhib inconclusive, KDM5B inhibitor 31.6µM
CN1CCC2(C1)CN(CC1CCOCC1)c1ccc(C(=O)NCCCO)cc12 (centres undefined)	KDM5B inhibitor 35µM
C[N+](C)([O-])CCNc1ccc(NCC[N+](C)(C)[O-])c2c1C(=O)c1c(O)ccc(O)c1C2=O	none (no result: IP6K1 inhibitor, KDM5B inhibitor)
Clc1ccccc1-c1nc(NCc2cccs2)c2ccccc2n1	none (no result: IP6K1 inhibitor, KDM5B inhibitor)
O=C(CCc1nc2ccccc2s1)NCC1Cn2cccc2CN1Cc1ccccc1 (centres undefined)	KDM5B inhibitor 25µM
Cc1ncccc1C(=O)N[C@@H]1CN(c2ncccn2)C[C@H]1CO	KDM5B inhibitor 20µM
COc1cc(-c2ccnc3nc(Cc4cc(F)cc(F)c4)nn23)cc(OC)c1OC	KDM5B inhibitor 15.8µM
O=C(NCc1ccc(F)cc1)c1nc(-c2ccc(Cl)cc2Cl)c2cnccn12	SNCA expr inhib inconclusive, KDM5B inhibitor 56.2µM
COc1ccccc1-c1cccc(CN2CCC(NC(=O)NC3CCCC3)CC2)c1	SNCA viab count inconclusive (no result: KDM5B inhibitor)
CN1CCC2(C1)CN(Cc1ccccc1)c1ccc(C(=O)NCCc3ccccn3)cc12 (centres undefined)	KDM5B inhibitor inconclusive
